Sampled rows, rich in hits. Any-hit rate of the full collection: about 3.6%.
Nrf2 activator = activates Nrf2 signaling. AREc32 ARE-luciferase reporter (MCF7-derived line), luminescence, 24 h. Potency, µM (top dose mostly 46.1 µM), hits mostly activators. 0.31% of 410,000 active; note: nearly all actives have a fitted effect of over 65% in size
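AREc32 cells carrying an ARE-driven firefly luciferase reporter were seeded at 1000 cells/well in OPTI-MEM with 5% FBS, then exposed to compound for 24 hr at 37 deg C. Luminescence was read with Steady-Glo after 30 min at RT.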
TGFb SMAD3 inh = TGF-b pathway inhibition. Potency, µM (top dose mostly 46.1 µM), most hits filed as inhibitors. HepG2 CAGA-GFP TGF-b/SMAD3 reporter, GFP fluorescence, 18 h; TGF-beta stimulated, 500 pg/mL final. AID 588855. 1.2% of 410,000 active; note: nearly all actives have a fitted effect of over 65% in size
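GFP signal (ex488/em500-530) from TGF-beta-stimulated HEPG2 CAGA-GFP cells, 500 pg/mL final, 18 h at 37 degrees C in DMEM plus 1% FBS, normalized to unstimulated and DMSO-stimulated controls.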
Nrf2 block = Nrf2 pathway inhibition; 2.1% of 360,000 active; Potency, µM (series often up to 46 µM), actives largely listed as inhibitors; AID 504444; A549 ARE-Fluc reporter, luciferase luminescence, 18-24 h; note: nearly all actives have a fitted effect of over 60% in size
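Reporter: ARE-Fluc in A549. Exposure: 18-24 h, 37 °C, 5% CO2, 5% FBS OPTI-MEM. Readouts: fluorescent cytotoxicity (CellTiter-Fluor), then luminescent Nrf2 signal after BugLite.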
HepG2 tox = HepG2 cytotoxicity, counter-screen for TGF-b inhibitors; HepG2 CAGA-GFP viability, ATP luminescence, 18 h; Potency, µM (top dose mostly 46.1 µM), usual class: cytotoxic; 0.76% of 410,000 active
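HepG2 CAGA-GFP cells (1000/well, DMEM with 1% FBS) received compound, then TGF-beta at 500 pg/mL final, and were incubated 18 hours at 37 degrees C. Viability was read by CellTiter-Glo luminescence. Media-only wells were set as complete cell-killing and DMSO as no toxicity.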
A549 tox = A549 cytotoxicity, counter-screen for Nrf2 inhibitors; A549 ARE-Fluc cells, CellTiter-Fluor viability, 18-24 h; Potency, µM (titrated, usually from 46 µM), most hits filed as inhibitors; 0.16% of 390,000 active; AID 504648
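A549 ARE-Fluc cells in 5% FBS OPTI-MEM, 5000 cells/well, rested 2 h then exposed to compounds in concentration-response for 18-24 h at 37 °C. Viability by CellTiter-Fluor fluorescence (Ex 405/Em 525) after 30 min; luciferase luminescence (BugLite, 15 min, RT) read afterwards.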
Each line names hits and unclear results; the compound was inactive in the other large screens. Calls come from the whole dose curve; as a rule, active = well fitted curve in the direction sought with a large enough effect; inconclusive = small, poorly fitted or top-dose-only effect, or another doubt; inactive = no such curve, though single readings can be large; an effect the other way counts as inactive or inconclusive.

CCOc1ccc(N2C(=O)c3[nH]nc(-c4ccc(OC)cc4)c3C2c2cccs2)cc1 (configuration not stated)	TGFb SMAD3 inh inconclusive, Nrf2 block 23µM, A549 tox inconclusive
O=S(=O)(c1ccccc1)N1CCN(c2nc(C3CC3)nc3ccccc23)CC1	none (no result: Nrf2 activator, TGFb SMAD3 inh, HepG2 tox)
Nc1ncc(-c2ccccc2)n1CC1CCCO1 (configuration not stated)	TGFb SMAD3 inh inconclusive, Nrf2 block 16µM (no result: A549 tox)
CC(=O)NNC(=S)NCCc1ccccc1	Nrf2 block inconclusive
CCc1ccc(S(=O)(=O)/N=C2\C=C(Nc3ccc(C(=O)O)cc3)C(=O)c3ccccc32)cc1	TGFb SMAD3 inh 16µM
CN(C)S(=O)(=O)c1cccc(N=C2NN=C(c3ccccc3)CS2)c1	Nrf2 block inconclusive, A549 tox inconclusive
CCN(CC)c1c(-c2ccccc2)c2cc(C)ccc2[nH]c1=O	none
CCOC(=O)C1CCN(C(=O)c2cc3cc(F)ccc3[nH]2)CC1	none
O=C(CCc1ccccc1)NC1(Cc2ccccc2)CCN(CCCc2ccccc2)C1=O (configuration not stated)	TGFb SMAD3 inh 13µM, Nrf2 block inconclusive
COc1ccc(/C=N/NC(=O)c2ccoc2C)cc1COc1ccc(Cl)cc1	Nrf2 block 13µM
CNC(=O)c1cc(S(=O)(=O)NCc2ccncc2)ccc1OC	Nrf2 block inconclusive
Cc1ccsc1CN(C)c1ncnc2ccc(-c3ccoc3)cc12	TGFb SMAD3 inh 11µM (no result: Nrf2 block, A549 tox)
CCSc1nnc(-c2ccc(Cl)cc2Cl)o1	Nrf2 activator inconclusive, Nrf2 block inconclusive
CCc1ccc(CN(Cc2cn[nH]c2-c2ccc(OC)cc2)C(=O)Nc2ccc(Br)cc2)cc1	TGFb SMAD3 inh 7.9µM
COc1ccccc1N1C(=O)C=C(Sc2nc(C)cc(C)n2)C1=O	TGFb SMAD3 inh 11µM, HepG2 tox 11µM
CSc1nc(N(C)C)nc(N(C)C#N)n1	none
CC1(C)CC2CC(C)(CN2C(=O)C23CCC(C)(C(=O)O2)C3(C)C)C1 (configuration not stated)	none
O=C(CSc1oc(-c2cccs2)nc1S(=O)(=O)c1ccccc1)Nc1ccc(F)cc1	none
Cc1sc2ncnc(SCC(=O)Nc3ncccc3O)c2c1C	none
O=C(NN=C1CCC(c2ccccc2)CC1)c1cc2c(s1)CCCC2 (configuration not stated)	none
CC(C)Cn1c(-c2ccc(S(=O)(=O)N3CCCC3)cc2)csc1=Nc1ccccc1	Nrf2 block 16µM
CCC1=Nc2cc(C(=O)NCc3ccccc3Cl)ccc2Sc2ccc(C)cc21	TGFb SMAD3 inh inconclusive (no result: Nrf2 block)
CC(C)OC(=O)c1c(-c2ccccc2)c(-c2ccccc2)nn(C)c1=O	TGFb SMAD3 inh inconclusive, Nrf2 block 9.2µM
Cn1nc([N+](=O)[O-])nc1S(C)(=O)=O	TGFb SMAD3 inh 13µM, Nrf2 block 23µM, HepG2 tox 20µM
COc1cc(/C=N/NC(=O)c2nnn(-c3nonc3N)c2C(C)C)ccc1OCc1ccc(F)cc1	TGFb SMAD3 inh inconclusive, Nrf2 block 16.4µM, A549 tox inconclusive
CCOc1ccc(Nc2oc(-c3ccc(Cl)cc3)nc2C#N)cc1	A549 tox 21µM
COc1ccc(-c2nnc3n2N=C(C)CS3)cc1	none
O=C1CC(C(=O)Nc2ccc(F)cc2)S/C(=N\N=C\c2ccco2)N1 (configuration not stated)	Nrf2 activator 11µM
S=C(Nc1cc(Cl)cc(Cl)c1)NC1CCN(Cc2ccccc2)CC1	TGFb SMAD3 inh inconclusive, Nrf2 block inconclusive, HepG2 tox 16µM, A549 tox inconclusive
Cc1ccc(S(=O)(=O)N(C)c2ccc(OCC(=O)Nc3nc4ccccc4s3)cc2)cc1	Nrf2 block 21µM
O=c1[nH]nc(Sc2ncnc3sccc23)n1CCc1ccccc1	Nrf2 activator inconclusive, Nrf2 block 14.6µM

Bioassay records: PubChem BioAssay, National Center for Advancing Translational Sciences (NCATS)
